The list is not random: actives were taken first. Their share in the collection is about 6.7%.
Pf Dd2 inh = P. falciparum Dd2 growth inhibitors, primary screen, SYBR Green fluorescence, single dose replicates; 72 h; active compounds read low; actives 2.3% (n = 94,000); AID 1159554, 2015; activity change, % at 10 µM; in the data active = activity change below about -80%; inconclusive = no clear call, values can overlap the other calls
T cruzi growth-1 = T. cruzi intracellular proliferation inhibitors, primary screen, cell-based, beta-gal Tulahuen parasites, NIH3T3 host, luminescence; T. cruzi beta-gal in NIH3T3, GalScreen luminescence, 90 h; actives 5.9% (n = 77,000); inhibition, % at 8.34 µM;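 active = mean inhibition above about 93%, with at least 55% of replicates each passing it, limit read from the data, passing the limit was not always enough; inconclusive = only one of those two conditions holds; inactive = neither condition holds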
C diff HTS = C. difficile growth inhibitors, primary screen, HTS | growth activity, negative = inhibition, % at 16 µg/mL (by protocol) | actives 0.25% (n = 86,000) | Clostridium difficile clinical isolate growth, OD600, 24 h; active compounds read low;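 active = mean growth activity at or below -80% and every replicate also at or below -80%; inconclusive = mean at or below -80% but some replicate above -80%; inactive = mean growth activity above -80%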
T cruzi growth-2 = T. cruzi intracellular proliferation inhibitors, confirmation, cell-based, NIH3T3 host, beta-gal parasite, luminescence, cherry-pick | shares compounds with T cruzi growth-1 | T. cruzi beta-gal in NIH3T3, GalScreen luminescence, 90 h | inhibition, % at 8.35 µM | actives 72% (n = 5,600);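 active = mean replicate inhibition above about 95% and at least 55% of replicates individually reaching it, limit read from the data; inconclusive = only one of the two criteria is met; inactive = neither criterion is met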
T cruzi growth-3 = inhibitors of intracellular T. cruzi replication, confirmation, NIH3T3 host cells, beta-gal parasites, cherry-pick, set 2 | inhibition, % at 2.09 µM | shares compounds with T cruzi growth-1 | T. cruzi beta-gal in NIH3T3, GalScreen luminescence, 90 h | actives 21% (n = 5,600);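 active = mean inhibition above about 95%, with at least 55% of replicates also reaching it, limit read from the data; inconclusive = meets just one of the two conditions; inactive = meets neither condition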
3T3 cytotox = cytotoxicity in mouse NIH/3T3 fibroblasts, confirmation, cytotoxicity control for T. cruzi proliferation inhibitor project, cell-based, cherry-pick, single point; NIH/3T3 viability, CellTiter-Glo ATP luminescence, 90 h; AID 651742, 2012; actives 14% (n = 5,600); shares compounds with T cruzi growth-1; cytotoxicity (signal decrease), % at 8.35 µM;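 active = mean signal decrease across replicates above about 35% based on untreated-well scatter, with enough replicates individually passing, limit read from the data; inconclusive = no rule stated though some were filed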
3T3 cytotox 2 = NIH/3T3 fibroblast cytotoxicity, confirmation, cytotoxicity control, cell-based, cherry-pick, single point, set 2; shares compounds with T cruzi growth-1; NIH/3T3 viability, CellTiter-Glo ATP luminescence, 90 h; inhibition, % at 24.9 µM; actives 56% (n = 5,600); AID 651744, 2012;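 active = mean loss of cell viability signal at or above a set limit, and enough replicates individually reaching it; inconclusive = meets only the mean limit or only the replicate share; inactive = meets neither condition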
Hits are given with their value; 0 = inactive; ? = inconclusive; - = no result shown; ! = not confirmed by another sample.

SMILES	Pf Dd2 inh	T cruzi growth-1	C diff HTS	T cruzi growth-2	T cruzi growth-3	3T3 cytotox	3T3 cytotox 2
CNC[C@H]1Oc2cc(C#Cc3cccc(OC)c3)ccc2S(=O)(=O)N([C@@H](C)CO)C[C@@H]1C	0	0	0	-	-	-	-
C[C@H](CO)N1C[C@H](C)[C@H](CN(C)C(=O)C2CCCCC2)OCCCC[C@H](C)Oc2ccc(N(C)C)cc2C1=O	0	100	0	0	0	0	0
CCCNC(=O)N(C)C[C@H]1Oc2ncc(C#Cc3ccccc3F)cc2C(=O)N([C@H](C)CO)C[C@H]1C	0	0	0	-	-	-	-
O=C(Nc1ccc(C(F)(F)F)cc1)Nc1ccc2c(c1)[C@H]1C[C@H](CC(=O)N3CCc4ccccc4C3)O[C@H](CO)[C@H]1O2	0	?	0	0	110	54	106
C[C@@H]1CCCCO[C@H](CN(C)C(=O)Nc2ccc3c(c2)OCO3)[C@H](C)CN([C@@H](C)CO)C(=O)c2cc(NC(=O)Nc3ccc4c(c3)OCO4)ccc2O1	0	0	-	-	-	-	-
COc1ccc(S(=O)(=O)Nc2ccc3c(c2)C(=O)N([C@@H](C)CO)C[C@@H](C)[C@@H](CN(C)C(=O)CCCN(C)C)OCCCC[C@H](C)O3)cc1	0	0	0	-	-	-	-
COc1ccc(S(=O)(=O)N(C)C[C@H]2OCCCC[C@@H](C)Oc3ccc(NC(=O)Nc4ccc5c(c4)OCO5)cc3C(=O)N([C@H](C)CO)C[C@@H]2C)cc1	0	0	0	-	-	-	-
C[C@H](NC(=O)[C@H]1[C@H](CO)[C@H]2Cn3c(cccc3=O)[C@@H]1N2C(=O)C1CCC1)c1ccccc1	-	0	0	-	-	-	-
C[C@@H]1CN([C@@H](C)CO)C(=O)c2cc(NC(=O)c3ccncc3)ccc2O[C@@H](C)CCCCO[C@@H]1CN(C)Cc1ccc(C(F)(F)F)cc1	0	0	0	-	-	-	-
CO[C@@H]1CN(C)C(=O)c2cc(NC(=O)NC(C)C)ccc2OC[C@@H](C)N(Cc2ccc(-c3ccccn3)cc2)C[C@@H]1C	0	0	0	-	-	-	-
O=C(Nc1ccc(Cl)cc1)N1C[C@H]2[C@@H](c3ccccc31)[C@H](CO)N2CC1CCCCC1	0	0	0	-	-	-	-
COc1ccc(CN(C)C[C@H]2OCCCC[C@@H](C)Oc3ccc(NS(=O)(=O)c4ccc(OC)cc4)cc3C(=O)N([C@@H](C)CO)C[C@@H]2C)cc1	0	0	0	-	-	-	-
CCCC#Cc1ccc2c(c1)O[C@@H](CN(C)Cc1ccncc1)[C@@H](C)CN([C@H](C)CO)S2(=O)=O	0	113.8	0	104.8	0	0	0
O=C(NC1CCCC1)N1CCCCN2[C@H](CO)[C@@H](c3ccc(/C=C/c4ccccc4)cc3)[C@@H]2C1	0	107	0	100	101	0	104
C[C@@H]1CN([C@H](C)CO)S(=O)(=O)c2ccc(-c3ccncc3)cc2O[C@@H]1CN(C)Cc1ccc(Oc2ccccc2)cc1	-87	116	0	99	107	84	89
O=C(Cc1ccccc1)N1CC[C@@H]2[C@H]1c1cc(C#Cc3ccccc3)ccc1N[C@@H]2CO	0	105	0	0	0	0	106
CC(C)C#Cc1ccc2c(c1)O[C@@H](CN(C)C(=O)c1ccccc1)[C@@H](C)CN([C@@H](C)CO)S2(=O)=O	0	0	0	-	-	-	-
COCC#Cc1ccc(CC[C@H]2O[C@H]3CC[C@H](CO)O[C@H]3C[C@H]2NC(=O)Nc2c(C)noc2C)cc1	0	-	0	-	-	-	-
CO[C@H]1CN(C)C(=O)c2cc(NC(C)=O)ccc2OC[C@@H](C)N(Cc2ccccn2)C[C@H]1C	0	0	0	-	-	-	-
CO[C@@H]1CN(C)C(=O)c2ccc(NC(=O)C3CCOCC3)cc2OC[C@H](C)N(C(C)=O)C[C@@H]1C	0	-	-	-	-	-	-

Screening data deposited in PubChem by Broad Institute.
